Results filed as inconclusive are left out. Where a call stands in place of a potency, no number is given. The source holds several records for some structures; these can differ, active in one and inactive in another. Activity calls are given as the source filed them. The call rests on the fitted dose curve.
Tests used:
[1] = biological target: Acetylcholinesterase (Homo sapiens) (UniProt P22303); test: Acetylcholinesterase (AChE) small molecule antagonists: colormetric cell-based qHTS assay (AID 1347395); settings: SH-SY5Y cells AChE activity, colorimetric (Ellman); series mostly up to 115 µM; further: nearly all actives have a fitted effect of over 30% in size; further: potency means the concentration at half of the fitted maximal effect
How it was run: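 Colorimetric readout: DTNB quantifies thiocholine from acetylthiocholine hydrolysed by endogenous AChE of SH-SY5Y cells (2,000/well, plated overnight). Compound pretreatment 30 min, substrate incubation 90 min, both 37 C.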

[2] = biological target: Acetylcholinesterase (Homo sapiens) (UniProt P22303); test: Acetylcholinesterase (AChE) small molecule antagonists: enzyme-based qHTS assay (AID 1347397); settings: Potency: AChE enzyme activity inhibition; outcome: AChE enzyme activity inhibition; series mostly up to 115 µM; further: nearly all actives have a fitted effect of over 55% in size
How it was run: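 Enzyme inhibition was scored from DTNB-detected thiocholine formed by recombinant human AChE acting on acetylthiocholine. The 30 min compound preincubation and 10 min substrate reaction were both run at room temperature, with DMSO as vehicle control.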

[3] = biological target: Acetylcholinesterase (Homo sapiens) (UniProt P22303); test: Acetylcholinesterase (AChE) small molecule antagonists: fluorescence cell-based qHTS assay (AID 1347398); settings: SH-SY5Y cells; Potency: AChE activity; outcome: AChE activity; series mostly up to 115 µM; further: nearly all actives have a fitted effect of over 50% in size; further: potency means the concentration at half of the fitted maximal effect
How it was run: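 Endogenous acetylcholinesterase of SH-SY5Y neuroblastoma cells is measured in situ. After overnight attachment and 30 min compound exposure, cells receive acetylthiocholine and Thiolite Green; fluorescence is read after 40 min at room temperature.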

[4] = biological target: Acetylcholinesterase (Homo sapiens) (UniProt P22303); test: Acetylcholinesterase (AChE) small molecule antagonists: enzyme-based qHTS assay with human liver microsomes (AID 1347399); settings: Potency: qHTS inhibition; outcome: qHTS inhibition; series mostly up to 115 µM; further: nearly all actives have a fitted effect of over 60% in size
How it was run: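 Recombinant human AChE (50 mU/mL in the enzyme mix) and human liver microsomes (0.25 mg/mL final) were preincubated with compound and NADPH (0.25 mg/mL final) for 30 min at 37 C. Acetylthiocholine/DTNB was then added; thiocholine was read colorimetrically after 10 min at room temperature.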

Chain of Acetylcholinesterase (Homo sapiens) (P22303 whole entry, looked up): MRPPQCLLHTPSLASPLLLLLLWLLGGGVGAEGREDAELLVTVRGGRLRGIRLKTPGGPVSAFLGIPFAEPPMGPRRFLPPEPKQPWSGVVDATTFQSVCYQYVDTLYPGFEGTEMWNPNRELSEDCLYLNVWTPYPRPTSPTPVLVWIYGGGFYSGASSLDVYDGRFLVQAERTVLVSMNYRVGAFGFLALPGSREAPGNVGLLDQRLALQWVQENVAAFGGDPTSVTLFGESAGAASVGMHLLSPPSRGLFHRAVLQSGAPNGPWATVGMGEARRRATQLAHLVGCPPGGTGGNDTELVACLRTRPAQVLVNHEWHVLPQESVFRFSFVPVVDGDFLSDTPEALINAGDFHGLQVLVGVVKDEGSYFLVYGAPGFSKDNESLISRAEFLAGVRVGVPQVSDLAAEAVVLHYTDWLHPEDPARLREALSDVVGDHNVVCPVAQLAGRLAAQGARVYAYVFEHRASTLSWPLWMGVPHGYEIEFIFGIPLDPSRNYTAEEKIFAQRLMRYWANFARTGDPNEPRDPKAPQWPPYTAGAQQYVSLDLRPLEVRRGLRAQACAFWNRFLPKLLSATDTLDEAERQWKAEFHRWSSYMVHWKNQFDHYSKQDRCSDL

## O=C(O)c1cc(Cl)cc(Cl)c1O
[1]
  Potency: inactive
[2]
  Potency: inactive
[3]
  Potency: inactive
[4]
  Potency: inactive

## C=C(C)C(=O)OCCCCCCCCCCCCC
[1]
  Potency: inactive
[2]
  Potency: inactive
[3]
  Potency: inactive
[4]
  Potency: inactive

## Cc1cccc2ccccc12
[1]
  Potency: inactive
[2]
  Potency: inactive
[3]
  Potency: inactive
[4]
  Potency: inactive

## CCCCCCCCCCCCO
[1]
  Potency: inactive
[2]
  Potency: inactive
[3]
  Potency: inactive
[4]
  Potency: inactive

## CCCCCCCCCCCCSC#N
[1]
  Potency: inactive
[2]
  Potency: inactive
[3]
  Potency: inactive
[4]
  Potency: inactive

## CCCc1ccc(OCC(=O)N2CCN(C(=O)COc3ccc(CCC)cc3OC)CC2)c(OC)c1
[1]
  Potency: inactive
[2]
  Potency: inactive
[3]
  Potency: inactive
[4]
  Potency: inactive

## CCCCCC[C@@H](O)C/C=C\CCCCCCCC(=O)OCC(O)CO (stereo not given in full)
[1]
  Potency: inactive
[2]
  Potency: inactive
[3]
  Potency: inactive
[4]
  Potency: inactive

## CSc1ccc(O)cc1C
[1]
  Potency: inactive
[2]
  Potency: inactive
[3]
  Potency: inactive
[4]
  Potency: inactive

## CCCCCCCC
[1]
  Potency: inactive
[2]
  Potency: inactive
[3]
  Potency: inactive
[4]
  Potency: inactive

## Cc1cc(C)c(S(=O)(=O)O)cc1N=Nc1cc(S(=O)(=O)O)c2ccccc2c1O
[1]
  Potency: inactive
[2]
  Potency: inactive
[3]
  Potency: inactive
[4]
  Potency: inactive

## CCCCNCC
[1]
  Potency: inactive
[2]
  Potency: inactive
[3]
  Potency: inactive
[4]
  Potency: inactive

## CN(C)[C@@H]1C(=O)C(C(N)=O)=C(O)[C@@]2(O)C(=O)C3=C(O)c4c(O)cccc4C[C@H]3C[C@@H]12
[1]
  Potency: inactive
[2]
  Potency: inactive
[3]
  Potency: inactive
[4]
  Potency: inactive

## CCOCCn1c(N2CCCN(C)CC2)nc2ccccc21
[1]
  Potency: inactive
[2]
  Potency: inactive
[3]
  Potency: inactive
[4]
  Potency: inactive

## CN(C)c1ccc(/C=C/c2ccc([N+](=O)[O-])cc2)cc1
[1]
  activity, negative = inhibition: 3.64% [at 10.5 µM] (inactive)
[2]
  activity change, negative = inhibition: 1.35% [at 10.5 µM] (inactive)
[3]
  activity change, negative = inhibition: 4.62% [at 10.5 µM] (inactive)
[4]
  activity change, negative = inhibition: 1.54% [at 10.5 µM] (inactive)

## Cc1occc1SSc1ccoc1C
[1]
  Potency: inactive
[2]
  Potency: inactive
[3]
  Potency: inactive
[4]
  Potency: inactive

## CN(C)C(=O)CNC(=O)Cc1ccccc1
[1]
  Potency: inactive
[2]
  Potency: inactive
[3]
  Potency: inactive
[4]
  Potency: inactive

## O=c1cc[nH]c(=S)[nH]1
[1]
  Potency: inactive
[2]
  Potency: inactive
[3]
  Potency: inactive
[4]
  Potency: inactive

## CCOCC(O)COc1ccc(NC(=O)CC[S+](C)C)cc1 (stereo not given)
[1]
  Potency: inactive
[2]
  Potency: inactive
[3]
  Potency: inactive
[4]
  Potency: inactive

## O=C(O)CCC(=O)c1ccc(-c2ccccc2)cc1
[1]
  Potency: inactive
[2]
  Potency: inactive
[3]
  Potency: inactive
[4]
  Potency: inactive

## CC(C)=CCl
[1]
  Potency: inactive
[2]
  Potency: inactive
[3]
  Potency: 22.7 µM (active) and inactive
[4]
  Potency: inactive

## O=C(O)C(=O)O
[1]
  Potency: inactive
[2]
  Potency: inactive
[3]
  Potency: inactive
[4]
  Potency: inactive

## C=CCc1ccc(O)c(OC)c1
[1]
  Potency: inactive
[2]
  Potency: inactive
[3]
  Potency: inactive
[4]
  Potency: inactive

## CC(=O)OC/C=C(\C)CCC=C(C)C
[1]
  Potency: inactive
[2]
  Potency: inactive
[3]
  Potency: inactive
[4]
  Potency: inactive

## O=C(O)c1ccccc1
[1]
  Potency: 3.74 µM (active) and inactive
[2]
  Potency: inactive
[3]
  Potency: inactive
[4]
  Potency: inactive

## Fc1ccccc1-c1ccccc1
[1]
  Potency: inactive
[2]
  Potency: inactive
[3]
  Potency: inactive
[4]
  Potency: inactive

## CCO[Si](CCC#N)(OCC)OCC
[1]
  Potency: inactive
[2]
  Potency: inactive
[3]
  Potency: inactive
[4]
  Potency: inactive

## O=S(O)O
[1]
  activity, negative = inhibition: 0.406% [at 23.6 µM] (inactive)
[2]
  activity change, negative = inhibition: -0.777% [at 23.6 µM] (inactive)
[3]
  activity change, negative = inhibition: 0.464% [at 23.8 µM] (inactive)
[4]
  activity change, negative = inhibition: -0.486% [at 23.6 µM] (inactive)

## COc1cccc(N(C)C(=S)Oc2ccc3c(c2)CCCC3)n1
[1]
  Potency: inactive
[2]
  Potency: inactive
[3]
  Potency: inactive
[4]
  Potency: inactive

## CC(=O)C1=C(C)[C@@H]2C[C@@]3(C1)[C@H](C)CC[C@H]3C2(C)C
[1]
  Potency: inactive
[2]
  Potency: inactive
[3]
  Potency: inactive
[4]
  Potency: inactive

## C#CC(C)(O)CC(C)C (stereo not given)
[1]
  Potency: inactive
[2]
  Potency: inactive
[3]
  Potency: inactive
[4]
  Potency: inactive

## C[C@]12CCC(=O)C=C1[C@@H]1C[C@@H]1[C@H]1[C@@H]3[C@@H]4C[C@@H]4[C@@]4(CCC(=O)O4)[C@@]3(C)CC[C@@H]12
[1]
  Potency: inactive
[2]
  Potency: inactive
[3]
  Potency: inactive
[4]
  Potency: inactive

## CC1(O)CSC(C)(O)CS1 (stereo not given)
[1]
  Potency: inactive
[2]
  Potency: inactive
[3]
  Potency: inactive
[4]
  Potency: inactive

## CCCCCC(C)N (stereo not given)
[1]
  Potency: inactive
[2]
  Potency: inactive
[3]
  Potency: inactive
[4]
  Potency: inactive

## CN1CCN(c2c(F)cc3c(=O)c(C(=O)O)cn4c3c2OCN4C)CC1
[1]
  activity, negative = inhibition: 1.67% [at 23.6 µM] (inactive)
[2]
  activity change, negative = inhibition: 0.0377% [at 23.6 µM] (inactive)
[3]
  activity change, negative = inhibition: 5.01% [at 23.8 µM] (inactive)
[4]
  activity change, negative = inhibition: -0.167% [at 23.6 µM] (inactive)

## O=S1(=O)CC=CC1
[1]
  Potency: inactive
[2]
  Potency: inactive
[3]
  Potency: inactive
[4]
  Potency: inactive

## C=C(C)C(=O)OCCOC1CC2CC1C1C=CCC21 (stereo not given)
[1]
  Potency: inactive
[2]
  Potency: inactive
[3]
  Potency: inactive
[4]
  Potency: inactive

## CC(=O)O[C@H]1CC[C@@]2(C)C(=CC[C@@H]3[C@@H]2CC[C@]2(C)C(C(C)=O)=CC[C@@H]32)C1
[1]
  Potency: inactive
[2]
  Potency: inactive
[3]
  Potency: inactive
[4]
  Potency: inactive

## C=C(C)C(=O)OCC(CC)(COC(=O)C(=C)C)COC(=O)C(=C)C
[1]
  Potency: inactive
[2]
  Potency: inactive
[3]
  Potency: inactive
[4]
  Potency: inactive

## CC(C)(C)C(=O)C1C(=O)c2ccccc2C1=O
[1]
  Potency: inactive
[2]
  Potency: inactive
[3]
  Potency: inactive
[4]
  Potency: inactive

## C=CC(=C)CCC=C(C)C
[1]
  Potency: inactive
[2]
  Potency: inactive
[3]
  Potency: inactive
[4]
  Potency: inactive

## CCC(CC)(CC(=O)Nc1cccc(/C=C/c2nc(C3CCC3)cs2)c1)C(=O)O
[1]
  Potency: inactive
[2]
  Potency: inactive
[3]
  Potency: inactive
[4]
  Potency: inactive

## CN(C)CCCCl
[1]
  Potency: inactive
[2]
  Potency: inactive
[3]
  Potency: inactive
[4]
  Potency: inactive

## CC(=O)OC(C)(C)C
[1]
  Potency: inactive
[2]
  Potency: inactive
[3]
  Potency: inactive
[4]
  Potency: inactive

## NCCN1CCNCC1
[1]
  Potency: inactive
[2]
  Potency: inactive
[3]
  Potency: inactive
[4]
  Potency: inactive

## C1COCCO1
[1]
  Potency: inactive
[2]
  Potency: inactive
[3]
  Potency: inactive
[4]
  Potency: inactive

From PubChem BioAssay (Tox21)
